Mtb hypoxia rep: PubChem AID 1159583. M. tuberculosis hypoxia-regulated fluorescent reporter, fluorescence. fluorescence inhibition, % (no concentration beside the values). actives 0.1% (n = 300,000); in the data active means fluorescence inhibition mostly above about 23%, no sharp cut-off; inactive means mostly below about 17%
Mtb BioA inh: M. tuberculosis BioA enzyme inhibitors, primary screen, biochemical, plate reader, single point, HTS | purified M. tuberculosis BioA enzyme | actives 0.096% (n = 360,000) | 7,8-diaminopelargonic acid synthase BioA (Mycobacterium tuberculosis) | inhibition, % at 9.99 µM; in the data active means inhibition above about 40%
FadD28 FP inh: inhibitors of FadD28 bisubstrate probe binding, primary screen, biochemical, fluorescence polarization, single point; Mycobacterium tuberculosis FadD28 fatty-acid-AMP ligase; inhibition, % at 12.5 µM; actives 0.22% (n = 360,000); in the data active means inhibition above about 8.5%, passing the limit was not always enough
Mtb FBA inh: Mtb FBA enzyme inhibitors, primary screen, biochemical, fluorescence, strain H37Rv; Fructose-bisphosphate aldolase (Mycobacterium tuberculosis (strain ATCC 25618 / H37Rv)), …; purified M. tuberculosis FBA, fluorescence read-out; inhibition, % at 1 µM; actives 2.3% (n = 360,000); AID 588726, 2011;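 further: 0% = vehicle and 100% = reference inhibitor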
Target sequence (P9WQA3 whole entry, looked up): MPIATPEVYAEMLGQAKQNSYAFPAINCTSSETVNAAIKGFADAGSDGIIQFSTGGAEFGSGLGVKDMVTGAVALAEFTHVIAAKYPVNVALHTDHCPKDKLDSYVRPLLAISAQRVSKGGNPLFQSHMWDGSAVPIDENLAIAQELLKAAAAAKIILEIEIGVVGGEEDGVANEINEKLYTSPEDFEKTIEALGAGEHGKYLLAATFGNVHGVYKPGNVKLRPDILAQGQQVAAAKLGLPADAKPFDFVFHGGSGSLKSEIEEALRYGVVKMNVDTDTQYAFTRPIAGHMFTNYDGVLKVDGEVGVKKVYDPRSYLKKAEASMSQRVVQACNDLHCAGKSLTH
GDH-TPI counter-1: GDH-TPI coupling enzyme inhibitors, primary screen, artefact control for M. tuberculosis FBA inhibitor project, biochemical, absorbance, full deck; inhibition, % at 4.8 µM; actives 1.2% (n = 360,000); AID 588335, 2011; GDH-TPI coupled enzyme counterscreen, NADH absorbance; in the data active means inhibition above about 30%;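 further: 0% = DMSO wells and 100% = wells lacking the enzyme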
Mtb FBA confirm: M. tuberculosis aldolase blockers, biochemical, fluorescence, strain H37Rv, confirmation; shares compounds with Mtb FBA inh; purified M. tuberculosis FBA, fluorescence read-out; inhibition, % at 1 µM; actives 78% (n = 5,600); AID 651616, 2012;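 further: 0% = vehicle wells and 100% = reference inhibitor wells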
GDH-TPI counter-2: GDH-TPI coupling enzyme inhibitors, artefact control for M. tuberculosis FBA inhibitor project, biochemical, fluorescence, high throughput. shares compounds with Mtb FBA inh. actives 81% (n = 5,600). inhibition, % at 1 µM. AID 652141, 2013. GDH-TPI coupled enzyme counterscreen; in the data active means inhibition above about 10%
An asterisk follows results filed as active; nt = no result given; + = active, no number. This is a sample that favours compounds with a hit; in the whole collection about 2.9% have one here. Unless noted, no stated cut-off is given here; in the data, active means inhibition above about 27%; inactive means the rest.

SMILES | Mtb hypoxia rep | Mtb BioA inh | FadD28 FP inh | Mtb FBA inh | GDH-TPI counter-1 | Mtb FBA confirm | GDH-TPI counter-2
COc1ccccc1N=c1sc2ccccc2n1C | 3 | nt | -1 | 1 | 10 | nt | nt
CC(=O)N1CCC2(CC1)CC(=O)c1cc(OCC(=O)N3CCC4(CC3)OCCO4)ccc1O2 | 4 | nt | -3 | 58* | 9 | 27* | 25*
C[C@@H]1CN([C@H](C)CO)S(=O)(=O)c2ccc(-c3ccc(C#N)cc3)cc2O[C@H]1CN(C)C(=O)CN(C)C | nt | 0 | nt | nt | nt | nt | nt
Cc1noc(C)c1NC(=O)N(C)C[C@H]1Oc2ccc(NC(=O)CCN3CCOCC3)cc2CC(=O)N([C@@H](C)CO)C[C@H]1C | nt | -9 | nt | nt | nt | nt | nt
CCOC(=O)c1c[nH]c2ccc3ccccc3c2c1=O | 0 | 0 | -4 | -5 | 9 | nt | nt
Nc1cc(Cl)ccc1C(=O)OCC(=O)NC(=O)NCc1ccccc1 | 1 | -3 | 0 | 30* | 4 | 63* | 49*
CCCCn1c(=O)c(-c2ccccc2)c(O)c2ccccc21 | 6 | -1 | 2 | 31* | 0 | 112* | 92*
Cc1cc(C)nc(NN=C/C(Cl)=C/c2ccccc2)n1 | 3 | nt | nt | nt | nt | nt | nt
Oc1oc(-c2ccco2)nc1C=Nc1cccc(Cl)c1 | 10 | -2 | 0 | 2 | 11 | nt | nt
Cc1ccc(C(=O)N2CCN(c3ccccc3)CC2)cc1C | 20 | 1 | -4 | 0 | 4 | nt | nt
CC(=O)Nc1ccc(NC(=O)C2Cc3c(-c4ccc5c(c4)OCO5)ccnc3O2)cc1 (stereo not given) | nt | 1 | -5 | 33* | 6 | 9 | 1
C=CCOc1ccc(CNc2ccc3[nH]c(=O)[nH]c3c2)cc1OC | 4 | nt | 1 | 85* | 15 | 114* | 88*
COc1ccc(-c2c[n+]3c4n2CCCCC4=C(c2ccccc2)C3)cc1 | 4 | 10 | -4 | 106* | 20 | -2 | -4
CCC(=O)Nc1ccc2c(c1)C(=O)N(C)C[C@@H](OC)[C@H](C)CN(Cc1ccccn1)[C@H](C)CO2 | nt | -2 | nt | nt | nt | nt | nt
Cc1cccc(C=Nc2ccccc2C(N)=O)c1 | 6 | -1 | 0 | 36* | 2 | 140* | 101*
COC(CNC(=O)c1cccc(-n2c(=S)[nH]c3cc(Cl)ccc3c2=O)c1)OC | 8 | 0 | 0 | 68* | 2 | + | 159*
Cc1cc(=O)oc2cc(OCC(=O)N3CCCC(C)C3)ccc12 (stereo not given) | 4 | nt | -1 | 24 | 11 | nt | nt
COc1cccc(/C=C2\SC(=O)N(CC(=O)NCCCn3ccnc3)C2=O)c1 | 0 | 2 | -2 | 5 | 24 | nt | nt
CCN1CCN(c2nc3c(C)cccn3c(=O)c2/C=C(\C#N)C(=O)NCCOC)CC1 | 5 | -1 | 0 | 97* | 16 | 63* | 45*
c1ccc(-n2nnnc2SCc2cn3cccnc3n2)cc1 | 8 | 4 | 0 | 43* | 6 | 76* | 57*
COC(=O)C12CCc3cc(OC)ccc3C1=CC(=O)C2 (stereo not given) | nt | 4 | 0 | 95* | 34* | 95* | 94*
COC(=O)C1=CN(Cc2cccs2)C=C(C(=O)OC)C1c1cccc(OC)c1OC | 6 | -1 | -1 | 53* | 9 | 82* | 75*
CCC(C)n1c(C)nc2c(c1=O)c1nc3ccccc3nc1n2CCC1=CCCCC1 (stereo not given) | 1 | nt | -3 | 32* | 20 | + | +
CC1(C)CC(=O)C=C(Nc2ccc(O)cc2)C1 | nt | 1 | -2 | 2 | 19 | nt | nt
COc1cccc(CNC(=O)c2ccccc2N)c1 | nt | 0 | 2 | 63* | 6 | 59* | 54*
SMILES | Mtb hypoxia rep | Mtb BioA inh | FadD28 FP inh | Mtb FBA inh | GDH-TPI counter-1 | Mtb FBA confirm | GDH-TPI counter-2
COc1cc(C(=O)NN=Cc2coc3ccc(Cl)cc3c2=O)ccc1O | -4 | nt | nt | nt | nt | nt | nt
C#CCOCCOCCOCCNc1nc(N2CCN(C(=O)C(C(C)O)n3cc(CCCCN)nn3)CC2)nc(N2CCN(C(=O)C(C(C)CC)n3cc(CCCN=C(N)N)nn3)CC2)n1 (stereo not given) | -2 | nt | nt | nt | nt | nt | nt
COc1ccc(/C=N/NC(=O)c2nc(Cl)c(Cl)c(N)c2Cl)cc1COc1ccccc1F | nt | -2 | -1 | 25 | 20 | nt | nt
COc1ccc(/C=N/NC(=O)c2cccc(Br)c2)cc1CN1CCOCC1 | nt | -2 | -3 | -4 | 12 | nt | nt
CCC(=O)Nc1nnc(/C=C/c2ccccc2)s1 | 2 | -1 | -2 | 33* | 31* | 124* | 103*
O=C(COC(=O)c1cc(Cl)ccc1Cl)NC1CCCC1 | 5 | -1 | -1 | 4 | 3 | nt | nt
COc1ccc(/C=N/NC(=O)c2ccc(NC(C)=O)cc2)cc1COc1ccc(F)cc1F | nt | -2 | -1 | 30* | 15 | 75* | 59*
CCOC(=O)NN1C(=O)c2ccccc2NC1c1ccc(OC)c(OC)c1 (stereo not given) | 2 | 1 | -5 | 43* | -9 | 5 | -4
Cc1cc(O)ccc1-c1cccc2nccn12 | nt | -1 | -6 | 49* | -3 | -4 | -3
O=C(Nc1cccc2ccccc12)N(CCO)C1CCS(=O)(=O)C1 (stereo not given) | -6 | -3 | -1 | 61* | 3 | 108* | 105*
CCCN(CCC)CCCNC(=O)c1cc2cc3ccc(Cl)cc3nc2o1 | 15 | -3 | -3 | 11 | 8 | nt | nt
CCn1c(=O)c2cc(C(=O)NCCN3CCOCC3)sc2c2ccccc21 | 5 | -1 | -1 | 75* | 25 | 198* | 162*
Cc1noc(C)c1S(=O)(=O)N1CCN(c2ccc(Cl)cc2)CC1 | 11 | 0 | -1 | 0 | -3 | nt | nt
O=C(NCCc1ccccc1)c1ccc2[nH]c(=O)c(=O)[nH]c2c1 | 2 | 0 | -4 | 33* | 0 | 32* | 19*
O=C(Nc1ccccc1)C1CCN(S(=O)(=O)c2cccs2)CC1 | 0 | 5 | -1 | 8 | 5 | nt | nt
COc1ccc2oc(C(=O)OCC(=O)NCCc3ccc(S(N)(=O)=O)cc3)c(C)c2c1 | -6 | 0 | -1 | 38* | 8 | + | 184*
CCCCn1nnnc1NCc1cccnc1 | nt | -2 | -2 | 30* | 8 | + | +
CC1(C)OC(=O)C(=CNc2ccccc2)C(=O)O1 | -1 | 0 | -3 | -4 | 17 | nt | nt
COc1ccc(-c2oc3ccccc3c2C(=O)OCc2ccccc2OC)cc1 | nt | -4 | -1 | 73* | 31* | -7 | -8
NC(=O)N/N=C/c1ccc2cccc(OCc3ccccc3)c2n1 | nt | 0 | -3 | 57* | 14 | 173* | 138*
CC(C)OCCCn1c(=N)c(S(=O)(=O)c2ccccc2)cc2c(=O)n3ccccc3nc21 | 1 | -5 | 0 | 13 | 13 | nt | nt

Screening data as filed in PubChem BioAssay.
